Source: PubChem BioAssay
Most compounds without a hit are left out; they make up all but 2.1% or so of the library.
Abeta yeast res: qHTS for compounds that reverse cellular toxicity of Amyloid beta (A-beta) peptide in yeast: Primary Screen. yeast expressing A-beta42, growth rescue, OD600, 48 h; response scale: 0% DMSO, 100% iron-clioquinol control. Potency, µM (doses to about 46.1 µM), most hits filed as activators. 410,000 tested, 0.063% active. AID 1347071, 2019; also: nearly all actives have a fitted effect of over 55% in size
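Yeast growth medium received pinned compounds, then yeast cells expressing toxic A-beta were added; plates incubated at 30 C for 48 hr. Growth read as absorbance at 600 nm, normalized to DMSO and equimolar FeCl3 plus clioquinol controls.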
TDP-43 yeast inh: qHTS of TDP-43 Inhibitors. TDP-43 expressing yeast growth rescue, BacTiter-Glo, 24 h. Potency, µM (top dose mostly 46.1 µM), for the others: at the top dose growth rescue (activation), usual class: activators. 410,000 tested, 1.8% active. AID 652104, 2013; also: % of control where 0% means no effect; nearly all actives have a fitted effect of over 50% in size
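Readout is BacTiter-Glo luminescence of cell growth, so inhibitors register as activators. TDP-43-expressing yeast at OD600=0.02 in galactose medium, after raffinose pregrowth to mid-log, were incubated with compound for 24 hr at 30 deg C.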
aSyn rescue: qHTS of alpha-syn Inhibitors; AID 652106, 2013; 370,000 tested, 0.14% active; Yeast expressing alpha-synuclein, growth rescue, BacTiter-Glo, 24 h; Potency, µM (highest dose often 46.1 µM), for the others: at the top dose growth rescue (activation), usual class: activators; also: % of control where 0% means no effect; nearly all actives have a fitted effect of over 65% in size
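Readout is rescue of growth in alpha-synuclein-expressing yeast, so inhibitors of toxicity appear as activators. Growth after 24 hr at 30 deg C in galactose medium is quantified by luminescence.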
FUS yeast rescue: qHTS for Suppressors of FUS Proteinopathy: Primary screen using FUS-linked yeast assay. 390,000 tested, 0.24% active. S. cerevisiae FUS-expressing, growth rescue, OD600, 24 h. Potency, µM (highest dose often 76.6 µM), actives largely listed as activators;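 also: plate controls were DMSO vehicle for no effect and reference control for full effect; nearly all actives have a fitted effect of over 55% in size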
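Yeast FUS proteinopathy model; galactose-induced FUS (2%), starting OD 0.005. Cpds in dilution series, 24hr, 30C, 99% humidity. Abs 600 nm growth. Pos ctrl CP55940 (top 92uM final); neg ctrl DMSO.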
* = called active by the depositor; i = inactive; u = inconclusive; x = no result given; [ ] = remark or other dose. Calls follow the shape of the dose curve; as a rule, active = well fitted curve in the direction sought with a large enough effect; inconclusive = small, poorly fitted or top-dose-only effect, or another doubt; inactive = no such curve, though single readings can be large; an effect the other way counts as inactive or inconclusive. Potency is read from the fitted curve at half-maximal effect.

SMILES	Abeta yeast res	TDP-43 yeast inh	aSyn rescue	FUS yeast rescue
Cc1ccc(Sc2ccc(/C=N/O)cc2[N+](=O)[O-])cc1	i	u	1%	i
COc1cccc(N2CCN(CC(=O)NCc3ccc(F)cc3)CC2)c1	x	x	x	i
O=C(CC1CC2CCC1C2)N1CCN(S(=O)(=O)c2ccccc2C(F)(F)F)CC1 (stereo unspecified)	i	22µM*	4%[1.84 µM]	u
O=C(c1ccc2c(Cl)c3c(nc2c1)CCCC3)N1CCN(c2ccc(F)cc2)CC1	i	16µM*	-2%	i
O=C(OCCN1CCN(C2CN(Cc3cn(Cc4ccc([N+](=O)[O-])cc4)nn3)S(=O)(=O)C2)CC1)c1cc2ccccc2o1 (stereo unspecified)	x	x	x	i
N#Cc1cccc(Cn2ccc3ccc(-c4ccc5ccn(Cc6ccccc6)c5c4)cc32)c1	x	x	x	i
COc1cccc(C(=O)Nc2nnc(-c3ccc(Cl)cc3)o2)c1	u	3.2µM*	u	i
C#CCSc1nncn1C(=O)/C=C/c1ccccc1	i	-16%	13µM*	i
CCOC(=O)C1=NOC(C(=O)NC2CCCC2)(C(=O)C2CC2)C1 (stereo unspecified)	x	x	x	i
COc1ccc(CCNC(=O)c2cc3ccccn3n2)cc1	x	x	x	i
O=C(CCS(=O)(=O)c1ccccc1)Nc1nc(-c2ccccn2)cs1	i	25%	-2%	i
COc1ccc(CN2CN3Cc4cc(F)ccc4C3CS2(=O)=O)cc1 (stereo unspecified)	x	x	x	i
O=C(O)c1ccc(COc2ccc3ccccc3c2/C=C2/NC(=O)N(c3ccccc3)C2=O)cc1	i	4%	-1%	35µM*
COc1cccc(CNc2ccc([N+](=O)[O-])cc2Cl)c1O	i	14µM*	-17%	i
CCOc1ccc(C(=O)O/N=C(\N)c2ccccn2)cc1	i	13µM*	-48%	i
COc1ccc(-n2c(SCC(=O)O)nc3sc4c(c3c2=O)CCC4)cc1	i	-15%	-10%	i
O=C(OCc1c(F)cccc1Cl)c1cc([N+](=O)[O-])ccc1N1CCOCC1	u	6%	11%	i
COc1cc(OC)cc(C(=O)O/N=C(\N)c2cccc(C)c2)c1	i	u	-49%	i
c1ccc(-c2cc3c(N4CCN(c5ccccc5)CC4)ncnc3s2)cc1	i	28µM*	9%	i
CCOC(=O)[C@@H]1[C@H]2COc3ccc(Br)cc3[C@@H]2N2C(=O)N(c3ccc(C)cc3)C(=O)[C@]12C	i	6%	14%	u
Cc1nn(CCC(=O)NNC(=O)Nc2ccccc2F)c(C)c1[N+](=O)[O-]	x	x	x	i
COc1ccc(N2CCCN(CC(=O)Nc3ccc(Cl)c(Cl)c3)CC2)cc1	x	x	x	i
Nc1c(C(=O)NCc2ccco2)nnn1CC(=O)Nc1ccccc1	i	-3%	-7%	40µM*
NC(=O)C1CCN(C2=C(Cl)C(=O)c3ccccc3C2=O)CC1	i	13µM*	-4%	i
CC1=C(C)CC2C(C1)C(=O)c1ccc(Br)cc1S2(=O)=O (stereo unspecified)	i	5µM*	-3%	i
SMILES	Abeta yeast res	TDP-43 yeast inh	aSyn rescue	FUS yeast rescue
CCC(C)c1ccc(NC(=O)C2CCCN(c3ncccn3)C2)cc1 (stereo unspecified)	i	13µM*	x	i
COc1cccc(C(=O)NCCSc2c(-c3ccc(F)cc3)[nH]c3ccccc23)c1OC	i	28%	x	u
COc1ccc(C(=O)c2sc(Nc3ccccc3)nc2C)cc1	i	25µM*	12%	i
COc1ccc2[nH]c3c(c2c1)CCN[C@]31C(=O)N(C)c2ccc(Br)cc21	x	x	x	i
CCc1ccc(OC)c(-c2csc(N)n2)c1	i	16%	-23%	i
O=c1[nH][nH]c2c1C(c1ccc(F)cc1)OC(CCc1ccccc1)C2 (stereo unspecified)	i	20µM*	14%	i
CC(C)Cc1nc(N2CCN(C(=O)c3ccccc3)CC2)c(C#N)c2c1CCC2	i	25µM*	3%	u
Cc1cc2n(n1)C(c1ccsc1)Nc1ccccc1-2 (stereo unspecified)	i	8.9µM*	-20%	i
COc1ccc([C@@H]2[C@@H]3C(=O)N(C(C)(C)C)C(=O)[C@@H]3[C@]3(Cc4ccccc4)C(=O)N(c4ccc(Br)cc4)C(=O)N23)cc1	i	-14%	-1%	i
CC(C)(C)NC(=S)N1CCC(C(=O)c2ccc(F)cc2)CC1	i	20%	5%	i
COc1cccc(-c2nnc3n2N=C(c2ccc(Cl)cc2)CS3)c1	x	x	x	i
COc1ccc(C2=C(c3ccccc3)OC(OC)c3cc(F)ccc32)cn1 (stereo unspecified)	u	16µM*	u	i
Cc1cc(/C=N/NC(N)=S)c(C)n1-c1ccc(Cl)c(Cl)c1	u	18µM*	11%	i
Cn1c(COc2ccccc2)nnc1SCC(=O)Nc1ccc(S(=O)(=O)Nc2nccs2)cc1	x	x	x	i
O=[N+]([O-])c1ccc(O/N=[N+](\[O-])N2CCCC2)c([N+](=O)[O-])c1	x	x	-45%	x
O=C(CCc1c[nH]c2ccccc12)OCc1ccc(Br)cc1	i	13µM*	3%	i
COc1ccc(CN(C)C(=S)Nc2ccc(Cl)cc2)cc1	11µM*	12%	-18%	i
O=C(/C=C/c1ccccc1)NC(=S)Nc1ccccc1	u	10%	0%	i
CCCCCn1c(CN2CCN(c3cccc(Cl)c3)CC2)nc2c1c(=O)n(C)c(=O)n2C	i	u	-3%	u
COc1ccc2[nH]c3c(c2c1)CCN1C(=O)C(CC(=O)NCCC2=CCCCC2)C[C@H](C(=O)N(C(C)C)C(C)C)[C@@]31C (stereo partly specified)	i	u	-5%	u
C[C@H](CCC(=O)N(c1ccccc1)c1ccccc1)CC1CCCCC1	x	x	x	i
Cc1cc(C)nc(Sc2ncnc3c2oc2ccccc23)n1	i	22µM*	13%	i
Cc1ccc(SC[C@H](C)CN2CCC(NC(=O)OCc3ccccc3)CCC2=O)cc1 (stereo partly specified)	i	u	25µM*	u
Cn1c(NC(=O)c2ccc(F)cc2)nc2ccccc21	i	28µM*	-6%	i
COc1ccc2sc(N(Cc3cccnc3)C(=O)CCc3ccccc3)nc2c1	i	9%	x	u
SMILES	Abeta yeast res	TDP-43 yeast inh	aSyn rescue	FUS yeast rescue
CC1CCCCN1C(=O)COC(=O)c1ccc(S(C)(=O)=O)c([N+](=O)[O-])c1 (stereo unspecified)	x	x	-10%	x
COc1ccc(OCC(=O)O/N=C(\N)c2ccc(OC)cc2)cc1	i	2%	1%	i
Fc1ccc(-c2csc(Nc3ccccn3)n2)cc1	i	11µM*	-18%	i
CC(C)CN1C(=O)C[C@@]2(C(=O)N(C)c3ccc(NS(=O)(=O)C4CC4)cc32)C1c1ccccc1 (stereo partly specified)	x	x	x	i
CCOc1ccc(Nc2c3c(nc4nncn24)CCC3)cc1	i	35µM*	x	i
COCCN1C(=O)C(=O)/C(=C(/O)c2ccc(S(=O)(=O)N3CCOCC3)cc2)C1c1cccc(OC)c1 (stereo unspecified)	i	-8%	-7%	5µM*
Cc1ccc2ccc3ccc(C)nc3c2n1	i	4.5µM*	-20%	i
Cn1c(NC(=O)c2ccccc2)nc(Cc2ccccc2)c1-c1ccccc1	x	x	x	i
Cc1ccc(C(=O)c2cnc3ccccc3c2-c2ccccc2)cc1	i	u	-9%	i
